Assay results: ChEMBL document CHEMBL4513141, “CO-ADD screening of NIH (USA) - Clinical Collection” (2021)
Potency and affinity values are given separately.

Columns and labels:
Klebsiella pneumoniae = settings: Concentration 20 uM; ASSAY_TEST Inhibition of Bacterial Growth; detection method Absorption (OD600); MEDIA CAMHB; plate type 384well; NBS; CORNING #3640; time 18 hr
Candida albicans = settings: 20 µM
Cryptococcus neoformans = settings: Concentration 20 uM; ASSAY_TEST Inhibition of Fungal Growth; detection method Resazurin; Absorption (OD600-OD570); plate type 384well; NBS; CORNING #3640

Compound | Inhibition (Klebsiella pneumoniae) | Inhibition (Candida albicans) | Inhibition (Cryptococcus neoformans)
O=C(NCCO[N+](=O)[O-])c1cccnc1 [NICORANDIL] | 15.28% | 1.66% | -0.1%
CN1CCN(C2=Nc3cc(F)ccc3Cc3ccccc32)CC1 [FLUPERLAPINE] | 11.17% | 3.99% | -6.37%
Cc1c(C(=O)NN2CCCCC2)nn(-c2ccc(Cl)cc2Cl)c1-c1ccc(I)cc1 | -0.74% | 7.4% | -5.99%
CC1(C)C[C@@H]1C(=O)N/C(=C\CCCCSC[C@H](N)C(=O)O)C(=O)[O-].[Na+] [CILASTATIN SODIUM] | -2.84% | 5.18% | -1.08%
CCOC(=O)[C@@H](CCc1ccccc1)N[C@@H](C)C(=O)N1CCC[C@H]1C(=O)O.O=C(O)/C=C\C(=O)O | 10.36% | 0.69% | -1.23%
CC(C)(C(=O)c1cccnc1)c1cccnc1 [METYRAPONE] | 19.17% | 2.49% | -9.27%
C[C@@H]1O[C@@H](OC[C@H]2O[C@@H](Oc3c(-c4ccc(O)c(O)c4)oc4cc(O)cc(O)c4c3=O)[C@H](O)[C@@H](O)[C@@H]2O)[C@H](O)[C@H](O)[C@H]1O [RUTIN] | 10.13% | 3.37% | -5.7%
CCN1CCCC1CNC(=O)c1cc(S(=O)(=O)CC)c(N)cc1OC (stereo not drawn) [AMISULPRIDE] | 4.49% | 1.45% | -4%
Nc1nc(Cl)nc2c1ncn2[C@H]1C[C@H](O)[C@@H](CO)O1 [CLADRIBINE] | 16.3% | 1.93% | -8.92%
Cc1nc2ccccn2c(=O)c1CCN1CCC(C(=O)c2ccc(F)cc2)CC1 [PIRENPERONE] | 8.87% | 3.8% | -7.79%
CCCNC(C)C(=O)Nc1ccccc1C.Cl (stereo not drawn) [PRILOCAINE HYDROCHLORIDE] | 10.6% | 2.91% | -8.37%
CC[C@H]1OC(=O)[C@H](C)C(=O)[C@H](C)[C@@H](O[C@@H]2O[C@H](C)C[C@H](N(C)C)[C@H]2O)[C@](C)(OC)C[C@@H](C)C(=O)[C@H](C)[C@@H]2N(CCCCn3cnc(-c4cccnc4)c3)C(=O)O[C@@]21C | 3.48% | 0.39% | -1.28%
O=c1c(-c2ccccc2)c1-c1ccccc1 [DIPHENCYPRONE] | -5.06% | 5.88% | 10.54%
Cl.NC[C@H]1CC[C@H](C(=O)Oc2ccc(CCC(=O)O)cc2)CC1 [CETRAXATE HYDROCHLORIDE] | 11.26% | 4.33% | -5.7%
CSc1nc2cc(Cl)c(Oc3cccc(Cl)c3Cl)cc2[nH]1 [TRICLABENDAZOLE] | -0.37% | 7.82% | -2.96%
CCN(CC)CCOC(=O)c1ccc(N)cc1.Cl [PROCAINE HYDROCHLORIDE] | 12% | 3.62% | -2.16%
COc1cc(C)nc(-n2nc(C)cc2OC)n1 [EPIRIZOLE] | 10.39% | -0.63% | 1.6%
CC1=C(C(=O)O)N2C(=O)[C@@H](NC(=O)[C@H](N)c3ccccc3)[C@H]2SC1.O [CEPHALEXIN] | 2.49% | 2.01% | 4.2%
CCCCC1=NC2(CCCC2)C(=O)N1Cc1ccc(-c2ccccc2-c2nnn[nH]2)cc1 [IRBESARTAN] | 7.4% | -0.2% | 0.28%
NC(=O)N1c2ccccc2CC(=O)c2ccccc21 [OXCARBAZEPINE] | 3.69% | 2.7% | -4.73%
CC(=O)OCC(=O)[C@@]1(O)CC[C@H]2[C@@H]3CCC4=CC(=O)CC[C@]4(C)[C@H]3C(=O)C[C@@]21C [CORTISONE ACETATE] | 12.5% | 1.99% | -0.31%
OCCN1CCN(CCCN2c3ccccc3Sc3ccc(Cl)cc32)CC1 [PERPHENAZINE] | 14.78% | 3.82% | 23.91%
O=[N+]([O-])c1cccc2cn[nH]c12 [7-NITROINDAZOLE] | 13.1% | 3.19% | -0.25%
C[C@]12CCC(=O)C=C1CC[C@@H]1[C@@H]2[C@@H](O)C[C@@]2(C)[C@H]1CC[C@]2(O)C(=O)CO [HYDROCORTISONE] | 5.06% | 1.65% | -3.64%
O=C(O)c1cc(/N=N/c2ccc(S(=O)(=O)Nc3ccccn3)cc2)ccc1O [SULFASALAZINE] | 2.94% | 8.72% | 5.13%
O=C1CN(/N=C/c2ccc(-c3ccc([N+](=O)[O-])cc3)o2)C(=O)[N-]1.[Na+] [DANTROLENE SODIUM] | 2.98% | 0.63% | 5.43%
